Test results reported in PubChem BioAssay (NCATS).
Records with an inconclusive call do not appear. Activity calls are given as the source filed them. Calls come from the whole dose curve; as a rule, active = well fitted cell-killing curve with a large enough effect; inconclusive = small, poorly fitted or top-dose-only effect, or effect the other way; inactive = flat fitted curve, though single readings scatter.

Legend:
Experiment in all cases: Primary qHTS to identify gynecologic anti-cancer compounds using libraries of approved drugs and bioactive compounds (AID 1345084); note: nearly all actives have a fitted effect of over 55% in size
C33A = conditions: Gynecologic cancer cell panel viability, ATPlite luminescence, 48 h; series mostly up to 57.5 µM
Method in brief: (§1)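 Cells, 1,000 per well, plated 16 h, then exposed 48 h at 37 C to compounds. Viability by ATPlite luminescence after 15 min at room temperature.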

CAOV3 = conditions: Gynecologic cancer cell panel viability, ATPlite luminescence, 48 h; series mostly up to 57.5 µM
Method in brief: as §1

CASKI = conditions: Gynecologic cancer cell panel viability, ATPlite luminescence, 48 h; series mostly up to 57.5 µM
Method in brief: as §1

Es-2 = conditions: Gynecologic cancer cell panel viability, ATPlite luminescence, 48 h; series mostly up to 57.5 µM
Method in brief: as §1

HeLa = conditions: Gynecologic cancer cell panel viability, ATPlite luminescence, 48 h; series mostly up to 57.5 µM
Method in brief: as §1

Hek293T = conditions: Gynecologic cancer cell panel viability, ATPlite luminescence, 48 h, control line for the selectivity index; series mostly up to 57.5 µM
Method in brief: as §1

JEG-3 = conditions: Gynecologic cancer cell panel viability, ATPlite luminescence, 48 h; series mostly up to 57.5 µM
Method in brief: as §1

OV90 = conditions: Gynecologic cancer cell panel viability, ATPlite luminescence, 48 h; series mostly up to 57.5 µM
Method in brief: as §1

PA-1 = conditions: Gynecologic cancer cell panel viability, ATPlite luminescence, 48 h; series mostly up to 57.5 µM
Method in brief: as §1

SKOV3 = conditions: Gynecologic cancer cell panel viability, ATPlite luminescence, 48 h; series mostly up to 57.5 µM
Method in brief: as §1

Tov-21-G = conditions: Gynecologic cancer cell panel viability, ATPlite luminescence, 48 h; series mostly up to 57.5 µM
Method in brief: as §1

Tov112D = conditions: Gynecologic cancer cell panel viability, ATPlite luminescence, 48 h; series mostly up to 57.5 µM
Method in brief: as §1
% is set by controls: 0 for no effect and ±100 for the full control effect.

C[C@H](O)[C@H](O)/C=C/c1cccc(O)c1CO
inactive: Potency (C33A) | Potency (CAOV3) | Potency (CASKI) | Potency (Es-2) | Potency (HeLa) | Potency (Hek293T) | Potency (JEG-3) | Potency (OV90) | Potency (PA-1) | Potency (SKOV3) | Potency (Tov-21-G) | Potency (Tov112D)

OC[C@H]1O[C@@H](OCCc2ccc(O)cc2)[C@H](O[C@@H]2OC[C@](O)(CO)[C@H]2O)[C@@H](O)[C@@H]1O
inactive: Potency (C33A) | Potency (CAOV3) | Potency (CASKI) | Potency (Es-2) | Potency (HeLa) | Potency (Hek293T) | Potency (JEG-3) | Potency (OV90) | Potency (PA-1) | Potency (SKOV3) | Potency (Tov-21-G) | Potency (Tov112D)

O=C1Nc2ccccc2C(O)(c2ccccc2)C1O (stereo unspecified)
inactive: Potency (C33A) | Potency (CAOV3) | Potency (CASKI) | Potency (Es-2) | Potency (HeLa) | Potency (Hek293T) | Potency (JEG-3) | Potency (OV90) | Potency (PA-1) | Potency (SKOV3) | Potency (Tov-21-G) | Potency (Tov112D)

CCNCc1nc2c(N)nc3ccccc3c2n1CC(C)(C)O
inactive: Potency (C33A) | Potency (CAOV3) | Potency (CASKI) | Potency (Es-2) | Potency (HeLa) | Potency (Hek293T) | Potency (JEG-3) | Potency (OV90) | Potency (PA-1) | Potency (SKOV3) | Potency (Tov-21-G) | Potency (Tov112D)

C=C(C(=O)O)C1CC(O)C2(C)CCCC(=C)C2C1 (stereo unspecified)
inactive: Potency (C33A) | Potency (CAOV3) | Potency (CASKI) | Potency (Es-2) | Potency (HeLa) | Potency (Hek293T) | Potency (JEG-3) | Potency (OV90) | Potency (PA-1) | Potency (SKOV3) | Potency (Tov-21-G) | Potency (Tov112D)

C[C@@H]1O[C@@H](O[C@H]2[C@@H](OC(=O)[C@]34CCC(C)(C)CC3C3=CCC5[C@@]6(C)C[C@H](O)[C@H](O[C@@H]7O[C@H](C(=O)O)[C@@H](O)[C@H](O)[C@H]7O)[C@@](C)(C(=O)O)C6CC[C@@]5(C)[C@]3(C)CC4)OC[C@H](O)[C@@H]2O)[C@H](O)[C@H](O)[C@H]1O[C@@H]1OC[C@@H](O)[C@H](O)[C@H]1O (stereo partly specified)
inactive: activity change, negative = cytotoxicity (C33A) 1.85% [at 11.6 µM] | activity change, negative = cytotoxicity (CAOV3) 24.8% [at 11.6 µM] | activity change, negative = cytotoxicity (CASKI) 0.336% [at 11.6 µM] | activity change, negative = cytotoxicity (Es-2) -0.221% [at 11.6 µM] | activity change, negative = cytotoxicity (HeLa) -0.61% [at 11.6 µM] | activity change, negative = cytotoxicity (Hek293T) -0.464% [at 11.6 µM] | activity change, negative = cytotoxicity (JEG-3) 3.02% [at 11.6 µM] | activity change, negative = cytotoxicity (OV90) 7.22% [at 11.6 µM] | activity change, negative = cytotoxicity (PA-1) -35% [at 11.6 µM] | activity change, negative = cytotoxicity (SKOV3) 13.5% [at 11.6 µM] | activity change, negative = cytotoxicity (Tov-21-G) -4.55% [at 11.6 µM] | activity change, negative = cytotoxicity (Tov112D) -6.05% [at 11.6 µM]

C=C[C@@H]1[C@H](O[C@@H]2O[C@H](CO)[C@@H](O)[C@H](O)[C@H]2O)OC=C(C(=O)O)[C@H]1CCOC(=O)/C=C/c1ccc(O)c(O)c1
inactive: Potency (C33A) | Potency (CAOV3) | Potency (CASKI) | Potency (Es-2) | Potency (HeLa) | Potency (Hek293T) | Potency (JEG-3) | Potency (OV90) | Potency (PA-1) | Potency (SKOV3) | Potency (Tov-21-G) | Potency (Tov112D)

COC(=O)N(C)c1c(N)nc(-c2nn(Cc3ccccc3F)c3ncccc23)nc1N
inactive: Potency (C33A) | Potency (CAOV3) | Potency (CASKI) | Potency (Es-2) | Potency (HeLa) | Potency (Hek293T) | Potency (JEG-3) | Potency (OV90) | Potency (PA-1) | Potency (SKOV3) | Potency (Tov-21-G) | Potency (Tov112D)

Cn1cc(-c2ccc3nnc(Sc4ccc5nn(C)cc5c4)n3n2)cn1
inactive: Potency (C33A) | Potency (CAOV3) | Potency (CASKI) | Potency (Es-2) | Potency (HeLa) | Potency (Hek293T) | Potency (JEG-3) | Potency (OV90) | Potency (PA-1) | Potency (SKOV3) | Potency (Tov-21-G) | Potency (Tov112D)

CC1C=CC2CCCCC2C1CCC1CC(O)CC(=O)O1 (stereo unspecified)
inactive: Potency (C33A) | Potency (CAOV3) | Potency (CASKI) | Potency (Es-2) | Potency (HeLa) | Potency (Hek293T) | Potency (JEG-3) | Potency (OV90) | Potency (PA-1) | Potency (SKOV3) | Potency (Tov-21-G) | Potency (Tov112D)

COc1cc(Br)c(S(=O)(=O)Nc2ccc(C(F)(F)F)c(O[C@@H]3CCN(C)C3)c2)cc1OC
inactive: Potency (C33A) | Potency (CAOV3) | Potency (CASKI) | Potency (Es-2) | Potency (HeLa) | Potency (Hek293T) | Potency (JEG-3) | Potency (OV90) | Potency (PA-1) | Potency (SKOV3) | Potency (Tov-21-G) | Potency (Tov112D)

CC[C@H]1OC(=O)[C@H](C)[C@@H](O[C@H]2C[C@@](C)(OC)[C@@H](O)[C@H](C)O2)[C@H](C)[C@@H](O[C@@H]2O[C@H](C)C[C@H](N(C)C)[C@H]2O)[C@](C)(O)C[C@@H](C)C(=O)[C@H](C)[C@H]2OC(=O)O[C@@]21C
inactive: Potency (C33A) | Potency (CAOV3) | Potency (CASKI) | Potency (Es-2) | Potency (HeLa) | Potency (Hek293T) | Potency (JEG-3) | Potency (OV90) | Potency (PA-1) | Potency (SKOV3) | Potency (Tov-21-G) | Potency (Tov112D)

C/C=C(\C)C(=O)OCC1OC(OC2OC(COC(=O)/C(C)=C/C)C(OC3OC(CO)C(OC(=O)/C(C)=C/C)C(OC(=O)/C(C)=C/C)C3O)C(O)C2O)C(O)C(O)C1OC1OC(CO)C(OC(=O)/C(C)=C/C)C(OC(=O)/C(C)=C/C)C1O (stereo unspecified)
inactive: activity change, negative = cytotoxicity (C33A) -2.64% [at 11.6 µM] | activity change, negative = cytotoxicity (CAOV3) -7.6% [at 11.6 µM] | activity change, negative = cytotoxicity (CASKI) 2.92% [at 11.6 µM] | activity change, negative = cytotoxicity (Es-2) 9.5% [at 11.6 µM] | activity change, negative = cytotoxicity (HeLa) 29.5% [at 11.6 µM] | activity change, negative = cytotoxicity (Hek293T) -1.84% [at 11.6 µM] | activity change, negative = cytotoxicity (JEG-3) -2.52% [at 11.6 µM] | activity change, negative = cytotoxicity (OV90) -3.76% [at 11.6 µM] | activity change, negative = cytotoxicity (PA-1) 0.651% [at 11.6 µM] | activity change, negative = cytotoxicity (SKOV3) -11.6% [at 11.6 µM] | activity change, negative = cytotoxicity (Tov-21-G) 9.19% [at 11.6 µM] | activity change, negative = cytotoxicity (Tov112D) -1.35% [at 11.6 µM]
